The list is not random: actives were taken first. Their share in the collection is about 2.4%.
RTF Ca sens inh: cardiac RTF calcium desensitization | P19429+P45379 | IANBD-labeled cardiac RTF, Ca2+ fluorescence | inhibition, % at 7.15 µM | 340,000 compounds, 0.12% hits | AID 493244;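 active = inhibition above the mean inhibition of all tested compounds plus 3 SD, cut at about 17% in these data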;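 also: assay run at fixed EC70 calcium of 1.6 mM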
CRFR2-BP antag: blocks CRF-induced signaling of the CRF-BP/CRF-R2 complex. 350,000 compounds, 0.59% hits. inhibition, % at 11.8 µM. HEK293 CRF-R2/CRF-BP, CRF-induced calcium fluorescence;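 active = inhibition of the ligand-induced calcium signal above about 50% at the single tested concentration, limit read from the data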
CRFR2-BP ag: CRF-BP/CRF-R2 complex agonism; HEK293 CRF-R2/CRF-BP, calcium dye fluorescence (FLIPR); percent of saturating CRF peptide response; activation, % at 13.2 µM; 350,000 compounds, 0.46% hits; AID 588473;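 active = activation of at least 50%, plus an integration ratio under a set limit after plate pattern correction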;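 also: plate controls were neutral control wells without compound for no effect and CRF at EC100 for full effect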
TMEM16A inh: mouse TMEM16A channel inhibition, primary screen. normalized B-score (activity score, 25-100; higher = stronger inhibition) at 10 µM. AID 588511. 310,000 compounds, 1.2% hits. HEK293 TMEM16A/YFP iodide influx fluorescence, ionomycin. Q8BHY3;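 active = ratio plate-corrected score three or more library SD toward inhibition, starting fluorescence score within five deviations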;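 also: score derived from kinetic fluorescence span divided by baseline fluorescence per well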
cardiac RTF act: increases calcium sensitivity of human cardiac regulated thin filaments; P19429+P45379; IANBD-labeled TnC RTF fluorescence at EC20 calcium; 0% EC20 calcium, 100% full calcium; activation, % at 7.2 µM; 340,000 compounds, 0.24% hits;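 active = activation above the mean over all tested compounds plus 3 SD, cut at about 30% in these data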;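 also: rise in fluorescence read as greater calcium sensitivity of cardiac thin filaments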
ANO1 activ: activates or potentiates the mouse TMEM16A chloride channel; Q8BHY3; HEK293 TMEM16A/YFP-H148Q/I152L, iodide quench fluorescence; hits give low values; B-score at 10 µM; 340,000 compounds, 0.3% hits; AID 623877;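 active = fluorescence-ratio B-score plate-corrected deviation score at least 3 library SD below zero, with starting fluorescence score within 5 deviations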;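 also: channel opened by trigger with iodide after compound preincubation; score built on the fluorescence ratio of max minus min over baseline; more negative score means more quench and so TMEM16A activation or potentiation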
An asterisk follows results filed as active; i = inactive; . = not tested or not shown.

SMILES	RTF Ca sens inh	CRFR2-BP antag	CRFR2-BP ag	TMEM16A inh	cardiac RTF act	ANO1 activ
COc1ccc(NC(=O)CN2C(=O)NC(C)(C3CC3)C2=O)c(OC)c1 (stereo not drawn)	-2	9	-1	.	-6	i
Cc1ccc(-c2csc(Nc3ccc(C(=O)O)cc3)[n+]2Cc2ccccc2)cc1	-7	69*	-7	i	-2	i
CCOC(=O)c1ccc(NC(=O)CCc2nc(-c3ccccc3)no2)cc1	-4	-21	0	i	-6	i
CCCCCCCCNCCS(=O)(=O)NC1CCCCC1	-6	3	-2	.	0	.
Cc1sc2nc(C3CC3)nc(SCC(=O)N3CCc4ccccc4C3)c2c1C	-5	-11	2	i	-1	i
NC(=O)c1cc(S(=O)(=O)N2CCCCC2)cs1	5	-5	-1	i	-3	i
CCN(CC)S(=O)(=O)c1ccc(C(=O)O)cc1	1	-9	3	i	1	i
O=C(NCc1cccs1)c1ccc(CS(=O)Cc2cccc(Cl)c2)o1 (stereo not drawn)	-8	58*	-1	i	2	i
CCNC(=S)NNC(=O)c1cc(-c2cccc(C)c2)nc2ccccc12	2	9	-1	i	-2	i
CS(=O)(=O)N1CCc2cc(S(=O)(=O)Nc3ccc4oc5c(c4c3)CCCC5)ccc21	-2	-25	0	25*	-3	i
S=C(NCCCN1CCOCC1)NC1CC1	1	16	4	i	-3	i
Cc1cccc(/C=C2/S/C(=N/N=C3\CC4CCC3(C)C4(C)C)NC2=O)c1 (stereo not drawn)	-3	50*	3	i	0	i
Cc1onc(-c2c(F)cccc2Cl)c1C(=O)N1CCN(c2ncc(Br)cn2)CC1	5	74*	0	i	-1	i
Cc1noc(C)c1S(=O)(=O)N1CCC(C(=O)N2CCN(c3ccc(Cl)cc3)CC2)CC1	0	58*	0	i	7	i
Cc1[nH]c2ccccc2c1C(=O)C(=O)N1CCN(c2cccc(Cl)c2)CC1	-11	-4	0	i	-5	-53*
Cc1nc([N+](=O)[O-])cn1CC(=O)Nc1ccc([N+](=O)[O-])cc1	-1	-4	0	i	-5	i
Cc1cccc(N2CCN(C(c3ccccc3)c3nnnn3C(C)(C)C)CC2)c1C (stereo not drawn)	-7	24	1	i	-1	i
Cc1noc(C)c1C(=O)OCC(=O)Nc1ccccc1SCC#N	-22	-8	8	.	3	i
Cc1ncc(CN2CCC(CO)(CCc3ccccc3)CC2)s1	1	3	3	i	0	i
CCOC(=O)N1CCN(C(=O)c2ccc3nc(SCc4ccc(F)cc4)n(C)c3c2)CC1	-11	51*	-5	i	1	i
COc1ccc(C2=CC3=C(Br)C(=O)C(C)(O)C(=O)C3=CO2)cc1 (stereo not drawn)	3	2	1	i	-11	i
N#Cc1ccc(OCC(=O)n2cc(C(=O)c3cc(Cl)cc(Cl)c3O)cn2)cc1	.	0	1	i	.	.
CCC(CC)NC(=O)CC(c1ccccc1)c1ccccc1	-4	71*	-11	i	5	i
COc1cc(CC(=O)OCC(=O)Nc2sccc2C(N)=O)cc(OC)c1OC	-6	-9	-1	100*	4	i
CCN(CC)c1ccc(CNc2nc3ccccc3n2CCN2CCCCC2)cc1	-4	-51	13	100*	-2	i
CC(C)NC(=S)NC(=O)/C=C/c1cccc2ccccc12	-2	-12	1	i	-4	-6.8*
O=C(N/N=C/c1c(O)ccc2ccccc12)c1cccc(C(F)(F)F)c1	-40	-243	208*	i	24	i
Cc1ccc(C)c(NC(=O)c2cc(C)nc3ccccc23)c1	-6	-1	0	i	3	i
Cc1ccnc(NC2(C(F)(F)F)N=C(c3ccccc3)NC2=O)c1 (stereo not drawn)	-2	-16	-2	i	2	i
COc1cccc2c1C(=O)c1c(O)c3c(c(O)c1C2=O)CC(O)(C(C)=O)CC3OC1CC(N(C)C)C(O)C(C)O1 (stereo not drawn)	-269	-50	89*	.	190*	i

Screening results: PubChem BioAssay, several laboratories
